Test [1] addresses Short transient receptor potential channel 4 (Mus musculus) (UniProt Q9QUQ5). Put plainly: mouse TRPC4 membrane potential modulation by TRPC6 hits, confirmation, selectivity assay for TRPC6 inhibitor project, cell-based, second specificity screen, HEK293 TRPC4/mu-opioid (AID 2776). The conditions noted are these: HEK293 TRPC4/MOR, membrane potential dye fluorescence, at 10 µM, channel activated by saturating DAMGO dose; hits give high values.

Test [2] relates to transient receptor potential cation channel C4 (TRPC4), mouse. The experiment in a line: mouse TRPC4 modulation by TRPC6 hits, confirmation, selectivity assay for TRPC6 inhibitor project, cell-based, HEK293 TRPC4/mu-opioid, membrane potential dye (AID 2777;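 active = rise or fall in signal beyond 3 SD of buffer-only wells in both replicate plates, either sign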;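 also: integrated kinetic ratio of fluorescence range over baseline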). The settings on record: membrane potential fluorescence, at 10 µM.
A short description of test [3]: nonspecific membrane potential effects, parental HEK293, confirmation, counter-screen for TRPC6 inhibitor project, cell-based, second counter screen (AID 2779;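 active = membrane potential signal moving either way by over 3 SD of the maximum-effect control, in both duplicate plates, meaning non-specific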). The conditions noted are these: parental HEK293 membrane potential dye fluorescence; at 10 µM; maximal acetylcholine challenge after compound addition. A general note: Counterscreens check selectivity or assay interference.

A short description of test [4]: membrane potential modulation in parental HEK293, confirmation, counter-screen for TRPC6 inhibitor project, cell-based (AID 2780;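 active = membrane potential signal shifting up or down by more than 3 SD of buffer-only wells, on both duplicate plates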;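 as to membrane potential signal change: plate controls were buffer EC0 wells for no effect and acetylcholine ECmax wells for full effect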). The conditions noted are these: parental HEK293 membrane potential dye fluorescence; at 10 µM.
In test [5] the target is Short transient receptor potential channel 6 (Mus musculus) (UniProt Q61143). Put plainly: mouse TRPC6 channel inhibitors, confirmation, HEK293 cells, membrane potential dye, duplicate (AID 488960;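 active = fluorescence ratio falls more than 5 SD below the full-stimulation control mean, in both duplicate runs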;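 as to inhibition: integrated fluorescence ratio of peak minus minimum over baseline after agonist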). The settings on record: ACh-evoked depolarization, at 10 µM; hits give high values.
Chain of Short transient receptor potential channel 6 (Mus musculus) (Q61143 whole entry, looked up): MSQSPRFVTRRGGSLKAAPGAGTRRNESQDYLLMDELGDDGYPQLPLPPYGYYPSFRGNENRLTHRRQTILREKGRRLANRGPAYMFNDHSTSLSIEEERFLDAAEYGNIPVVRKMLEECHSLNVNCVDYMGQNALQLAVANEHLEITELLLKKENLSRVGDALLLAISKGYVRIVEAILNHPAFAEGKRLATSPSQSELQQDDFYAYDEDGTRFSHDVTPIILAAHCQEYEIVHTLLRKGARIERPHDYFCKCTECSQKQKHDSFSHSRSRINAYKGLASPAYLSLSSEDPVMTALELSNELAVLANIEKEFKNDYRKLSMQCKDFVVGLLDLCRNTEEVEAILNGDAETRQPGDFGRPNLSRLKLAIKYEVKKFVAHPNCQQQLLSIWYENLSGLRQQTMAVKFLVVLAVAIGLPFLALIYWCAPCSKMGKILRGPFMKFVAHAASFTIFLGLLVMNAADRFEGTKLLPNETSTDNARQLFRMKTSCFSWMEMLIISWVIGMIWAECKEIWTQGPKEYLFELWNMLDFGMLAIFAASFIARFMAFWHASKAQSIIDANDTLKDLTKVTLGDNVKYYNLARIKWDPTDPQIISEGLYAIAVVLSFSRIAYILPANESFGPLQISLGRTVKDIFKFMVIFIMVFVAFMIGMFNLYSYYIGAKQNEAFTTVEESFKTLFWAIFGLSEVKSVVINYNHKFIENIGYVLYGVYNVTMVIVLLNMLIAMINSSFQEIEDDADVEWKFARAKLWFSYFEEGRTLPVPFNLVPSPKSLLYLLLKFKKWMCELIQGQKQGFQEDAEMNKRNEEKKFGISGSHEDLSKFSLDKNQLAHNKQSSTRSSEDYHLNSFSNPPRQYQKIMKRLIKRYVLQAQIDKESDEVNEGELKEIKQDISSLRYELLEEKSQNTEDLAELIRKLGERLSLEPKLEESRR
In test [6] the test system is TRPC4 beta (transient receptor potential cation channel C4), mouse. Put plainly: activators of mouse TRPC4 channel, confirmation, cell-based, Fluo4 calcium, HEK293 TRPC4beta/mu-opioid, duplicates, 10 µM (AID 2426;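 active = fluorescence ratio normalized to control raised more than 50% in primary screen plus both repeat runs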;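 as to activation: percent rise of integrated ratio over buffer wells lacking compound which define 0%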). The settings on record: Fluo4 calcium fluorescence, at 10 µM; hits give high values.
Test [7] deals with transient receptor potential cation channel C4 beta (TRPC4), mouse. The experiment in a line: activators of mouse TRPC4 channel, confirmation, cell-based, second round, Fluo4, HEK293 TRPC4beta/mu-opioid, 1 µM (AID 2461;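 active = primary screen active and over 50% activation in each of two duplicate runs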;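 as to activation: 0% = wells without test compound as baseline of integrated fluorescence ratio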). The settings on record: Fluo4 calcium fluorescence, at 1 µM; hits give high values.
Test [8] relates to TRPC4 (transient receptor potential cation channel C4 beta), mouse. The experiment in a line: positive allosteric modulators of mouse TRPC4, confirmation, cell-based, second round, Fluo-4, HEK293 TRPC4beta/mu-opioid, 1 µM (AID 2554;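 active = primary screen hit whose fluorescence ratio, in both repeats, exceeds the weak agonist control mean by 3 SD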). The settings on record: DAMGO EC20, Fluo-4 calcium flux, at 1 µM; hits give high values. Background: A change in cytosolic calcium serves as a functional read-out for many receptors and channels.

Test [9] deals with TRPC4 beta (transient receptor potential cation channel C4), mouse. The experiment in a line: positive allosteric modulators of mouse TRPC4, confirmation, cell-based, Fluo-4, HEK293 TRPC4beta/mu-opioid (AID 2555;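 active = primary screen hit whose calcium fluorescence ratio, in both repeats, exceeds the weak agonist control mean by 3 SD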). The conditions noted are these: DAMGO EC20, Fluo-4 calcium flux, at 10 µM; hits give high values.
The target of test [10] is Short transient receptor potential channel 4 (Mus musculus) (UniProt Q9QUQ5). The experiment in a line: inhibitors of mouse TRPC4 channel, confirmation, cell-based, Fluo4, HEK293 TRPC4beta/mu-opioid (AID 2636;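 active = calcium signal cut by more than 3 SD below the full-agonist control yet still positive, in both repeats and the earlier primary screen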). The settings on record: DAMGO, Fluo4 calcium flux, at 10 µM; hits give high values.
Chain of Short transient receptor potential channel 4 (Mus musculus) (Q9QUQ5 whole entry, looked up): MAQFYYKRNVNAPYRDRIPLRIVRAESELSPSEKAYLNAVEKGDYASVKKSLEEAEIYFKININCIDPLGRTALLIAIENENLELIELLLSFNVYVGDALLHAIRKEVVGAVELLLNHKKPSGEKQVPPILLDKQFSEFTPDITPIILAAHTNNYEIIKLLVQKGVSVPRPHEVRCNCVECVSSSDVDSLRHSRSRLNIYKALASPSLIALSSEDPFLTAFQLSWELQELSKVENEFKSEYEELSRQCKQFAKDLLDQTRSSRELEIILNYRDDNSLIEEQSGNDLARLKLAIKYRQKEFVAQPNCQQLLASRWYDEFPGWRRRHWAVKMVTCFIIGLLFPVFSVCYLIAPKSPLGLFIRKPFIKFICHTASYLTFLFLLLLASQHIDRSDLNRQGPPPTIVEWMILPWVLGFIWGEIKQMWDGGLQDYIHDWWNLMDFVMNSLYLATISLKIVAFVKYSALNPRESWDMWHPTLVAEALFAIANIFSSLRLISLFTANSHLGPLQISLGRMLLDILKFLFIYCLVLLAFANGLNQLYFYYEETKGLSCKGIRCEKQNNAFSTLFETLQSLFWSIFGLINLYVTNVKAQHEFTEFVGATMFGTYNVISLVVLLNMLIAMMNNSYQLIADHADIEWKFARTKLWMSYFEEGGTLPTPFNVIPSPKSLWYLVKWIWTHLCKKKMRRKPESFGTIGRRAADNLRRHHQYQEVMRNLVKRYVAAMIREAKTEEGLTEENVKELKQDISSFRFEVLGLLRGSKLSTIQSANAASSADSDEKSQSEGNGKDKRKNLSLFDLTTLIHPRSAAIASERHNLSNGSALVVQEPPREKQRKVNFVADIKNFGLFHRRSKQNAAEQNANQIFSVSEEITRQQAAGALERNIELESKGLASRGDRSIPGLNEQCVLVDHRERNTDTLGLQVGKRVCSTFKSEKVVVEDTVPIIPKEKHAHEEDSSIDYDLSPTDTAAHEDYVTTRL
For test [11] the target is unchanged. The experiment in a line: inhibitors of mouse TRPC4 channel, confirmation, cell-based, second round, Fluo4, HEK293 TRPC4beta/mu-opioid, 1 µM (AID 2637;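 active = calcium signal ratio cut to more than 3 SD under the fully stimulated control mean yet still positive, in both repeats and the primary screen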). The settings on record: Fluo4 calcium flux, DAMGO, at 1 µM; hits give high values.
Test [12] deals with Short transient receptor potential channel 6 (Mus musculus) (UniProt Q61143). The experiment in a line: inhibition of mouse TRPC6 channel, confirmation, selectivity assay for TRPC4 inhibitor project, cell-based, HEK293, membrane potential dye, duplicate (AID 434948;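 active = active in primary screen and both duplicates, each dropping signal beyond three positive-control SD with fluorescence still positive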). The conditions noted are these: HEK293 TRPC6, membrane potential dye fluorescence, at 10 µM, stimulated with maximal-effect acetylcholine; hits give high values.

The target is the same in test [13]. Put plainly: activation of mouse TRPC6 channel, confirmation, selectivity assay for TRPC4 activator project, cell-based, HEK293, membrane potential dye, duplicate (AID 434950;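 active = membrane potential signal rise above negative control mean plus 3 SD in both duplicates, also active in the earlier TRPC4 screen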;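 as to activation: 0% = buffer only wells and 100% = acetylcholine maximal-effect wells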). The conditions noted are these: HEK293 TRPC6, membrane potential fluorescence, at 10 µM; hits give high values.
Test [14] has the same target. Put plainly: TRPC6 potentiation by TRPC4 potentiator hits, confirmation, selectivity assay for TRPC4 potentiator project, HEK293 cells, membrane potential dye, duplicate (AID 434952;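 active = compound raising the membrane signal above positive-control mean plus 3 SD in both repeats, and a primary screen hit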). The settings on record: HEK293 TRPC6, membrane potential dye fluorescence, at 10 µM, maximal acetylcholine added after compound; hits give high values.
Test [15] has as its target Short transient receptor potential channel 4 (Mus musculus) (UniProt Q9QUQ5). The experiment in a line: calcium flux activators in TRPC4/5HT1a cells, counter-screen for TRPC4 activator project, cell-based, second counter screen, HEK293 TRPC4/5HT1a, Fluo-4 (AID 434977;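 active = calcium signal rise above buffer-control mean plus 5 SD in both duplicates, and also a hit in the primary screen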;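 also: plate controls were assay buffer for no effect and maximal serotonin response for full effect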). The conditions noted are these: Fluo-4 calcium flux, at 10 µM; hits give high values.
A short description of test [16]: calcium flux inhibitors in TRPC4/5HT1a cells, confirmation, counter-screen for TRPC4 inhibitor project, cell-based, second counter screen, HEK293 TRPC4/5HT1a, Fluo-4 (AID 434978;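 active = primary screen active whose calcium signal fell more than 3 SD beyond the full-serotonin control mean in both duplicate plates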;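 as to outcome: serotonin given first at submaximal then at maximal dose after compound preincubation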). The settings on record: Fluo-4 calcium flux, at 10 µM, serotonin added to trigger calcium flux; hits give high values.
The subject of test [17] is TRPC4 (mouse), co-expressed with 5HT1a in HEK293. Put plainly: calcium flux potentiators in TRPC4/5HT1a cells, confirmation, counter-screen for TRPC4 potentiator project, cell-based, second counter screen, HEK293 TRPC4/5HT1a, Fluo-4 (AID 434979;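 active = signal rise over 3 SD above mean of control wells given weak agonist, in both repeats and first screen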). The settings on record: Fluo-4 calcium flux, at 10 µM, serotonin added at its EC20 dose; hits give high values.
Test [18] in a line: calcium flux activation in mu-opioid HEK293 cells, confirmation, counter-screen for TRPC4 activator project, cell-based, HEK293 mu-opioid receptor line (AID 449723;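 active = hit in primary screen, with calcium signal over 5 SD above buffer well mean in both duplicates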;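 also: counter screen cells carry the mu-opioid receptor alone and lack TRPC4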). The settings on record: Fluo-4 calcium fluorescence, at 10 µM; hits give high values.
A short description of test [19]: calcium flux enhancement in mu-opioid HEK293 cells, confirmation, counter-screen for TRPC4 allosteric potentiator project, cell-based, HEK293 mu-opioid receptor line (AID 449724;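 active = calcium signal rise more than 3 SD above the low-dose agonist control mean, in both duplicate plates and the primary screen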). The conditions noted are these: Fluo-4 calcium flux, at 10 µM, compound added before EC20 DAMGO stimulus; hits give high values.
In test [20] the target is Short transient receptor potential channel 4 (Mus musculus) (UniProt Q9QUQ5). The experiment in a line: TRPC4 positive allosteric modulators, dose response, cell-based, HEK293 TRPC4/mu-opioid, Fluo-4 calcium, EC20 DAMGO (AID 434941;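 active = earlier screen potentiator hit that boosts the TRPC4 ion channel at some dose, with a dose response; inactive = no potentiation, no dose response, or not a prior hit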;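 also: calcium entry triggered by an EC20 dose of DAMGO at the co-expressed mu-opioid receptor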).

For some of these results: Results with a measured potency or affinity are listed apart. The list shows a part of the results. Activity calls are given as the source filed them.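 The calls were made as follows, unless noted: active = compounds whose fluorescence signal differed from control wells by over 3 SD, either direction, in both duplicate plates; inactive = the rest.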

For orientation: inhibition means the share of the control response that was lost under treatment. As for `CN(C)CCOC(=O)C(c1ccccc1)C1(O)CCCC1` (stereo not given), the outcome in test [1] and in [2] was inactive. Further, the signal change vs control in test [3] was -39.5% (active). For the same compound, the membrane potential signal change in [4] was 0.13% (active). Moreover, in [5], the inhibition was 90.5% (active).
Turning to `CCOC(=O)c1c(NC(=O)COC(=O)Cc2c[nH]c3ccccc23)sc(C(=O)N(C)C)c1C`, the values for the activation in test [6], in [13] and in test [15] were 194% (active), 46% (active) and 107% (active), respectively. In addition, the outcome in test [7], in test [10], in test [11], in [12], in [14] and in test [16] was inactive. For the same compound, the result in test [18] and in test [19] was inactive. For the same compound, the potentiation in test [8] is 15% (active); in test [9], 55% (active); in test [17] it was 60% (active).
For `Cn1c(O)c(/C=N/NC(=O)c2cc3ccccc3cc2O)c2ccccc21`, the activation in [6] is 81% (active); in test [13], 524% (active); in test [15], 59.2% (active); in test [18], 82.4% (active); in test [19] it was 879% (active). For the same compound, the outcome in test [7], in test [8], in test [10], in test [11], in test [12] and in test [16] was inactive. Moreover, the potentiation in [9] was 27% (active); in test [17] it was 17.8% (active). The potentiation, percent of control in test [14] was 238% (active).
As for `Cn1c(=NC(=O)c2cnccn2)sc2ccccc21`, the outcome in test [1] and in [5] was inactive. The activity change, negative = inhibition in test [2] is -25.3% (active). For the same compound, the signal change vs control in [3] is 24.5% (active). Further, the membrane potential signal change in test [4] was -416% (active).
For the compound `C[C@H](NC(=O)OC(C)(C)C)c1nnc(SCC(=O)Nc2ccc(Br)cc2)o1`, the outcome in [1], in [2], in [3] and in test [5] was inactive. For the same compound, the membrane potential signal change in test [4] was 0.29% (active).
Regarding `CC(C)(C)c1ccc(C(=O)NC(=S)NNC(=O)COc2ccccc2)cc1`, the outcome in test [6], in test [7], in test [8], in test [9], in test [11] and in test [20] was inactive. Also, the compound was classed as inactive in [12], in test [13], in test [14], in [17], in test [18] and in test [19]. For the same compound, the inhibition is 78% (active) in test [10] and 27.8% (active) in [16]. Moreover, the activation in test [15] is 16.6% (active).
Take `COc1cc(/C=C2/SC(=S)N(Cc3ccccc3)C2=O)cc(Cl)c1O`: the activation in test [6] was 144% (active); in test [13], 930% (active); in test [15], 156% (active); in [18], 165% (active); in test [19], 1140% (active). The result in test [7], in [10], in test [11], in test [12], in [16] and in [17] was inactive. For the same compound, the potentiation in [8] was 11% (active); in [9], 21% (active). Further, the potentiation, percent of control in test [14] was 310% (active).
As to `Cc1cc(Nc2ccc(N3CCOCC3)cc2)c2cccc(C)c2n1`, the inhibition in test [1] is 59% (active). In addition, the activity change, negative = inhibition in [2] is -24.1% (active). Further, the signal change vs control in test [3] is 26.5% (active). The membrane potential signal change in [4] was -362% (active). In test [5], the outcome was inactive.
With `OCCC1CN(Cc2ccc3nsnc3c2)CCN1C1CCCC1` (stereo not given), the outcome in [1], in test [2], in test [3], in [4] and in [5] was inactive.
`CC(C)CCNc1nc(N2CCCC2)c2c(c1C#N)CCN(C)C2`: the inhibition in test [1] is 54% (active); in test [5] it was 71.5% (active). Also, the activity change, negative = inhibition in test [2] is -16.9% (active). Besides, in [3], the outcome was inactive. In addition, in [4], the membrane potential signal change is -209% (active).
For `C=C(C)c1cccc(C(C)(C)NC(=O)NCCN(CC)CC)c1`, the call in test [1] and in test [3] was inactive. In test [2], the activity change, negative = inhibition is 1.45% (active). In addition, the membrane potential signal change in test [4] was 0.09% (active). Besides, the inhibition in [5] is 54.4% (active).
Regarding `CCCCc1cc(O)c(CCCC)c(O)c1`, the activation in test [6] is 63% (active); in [15], 44.6% (active); in [18], 34.5% (active). Further, the outcome in test [7], in [8], in [10], in [11], in test [12] and in test [13] was inactive. The outcome in [14], in test [16], in test [17] and in test [19] was inactive. The potentiation in test [9] was 14% (active).
In the case of `CC1CC(C)CN(C/C=C/c2ccccc2[N+](=O)[O-])C1` (stereo not given), the compound was called inactive in test [1] and in [5]. In addition, the activity change, negative = inhibition in test [2] was 4.24% (active). In addition, in test [3], the signal change vs control is 266% (active). Moreover, the membrane potential signal change in test [4] is 0.38% (active).
For `Cc1cc(OCCNCCO)cc(C)c1Cl`, the activation in [6] is 122% (active); in [7], 65% (active); in test [13], 37% (active); in [15], 35.3% (active). Further, the potentiation in test [8] was 20% (active); in [9] it was 19% (active); in [17], 24.3% (active). In addition, the outcome in test [10], in test [11], in test [12], in test [14], in test [16] and in test [18] was inactive. Besides, the outcome in [19] was inactive.
As for `Cn1c(=O)n(C)c2cc(C(=O)Nc3ccc4c(c3)OCO4)ccc21`, the outcome in test [1], in test [3] and in test [5] was inactive. Also, in test [2], the activity change, negative = inhibition is -23.4% (active). In addition, in test [4], the membrane potential signal change was -371% (active).

The values are drawn from PubChem BioAssay.
